Records with an inconclusive call do not appear. Activity calls are given as the source filed them. Calls follow the shape of the dose curve; as a rule, active = well fitted inhibition curve with a large enough effect; inconclusive = small, poorly fitted or top-dose-only effect; inactive = no such curve, though single readings can be large or run the other way.
biological target: Cytochrome P450 3A4 (Homo sapiens) (UniProt P08684); experiment: qHTS Assay for Inhibitors and Substrates of Cytochrome P450 3A4 (AID 884); conditions: recombinant CYP3A4, Luciferin-PPXE luminescence; series mostly up to 57.1 µM; also: nearly all actives have a fitted effect of over 50% in size
Sequence (P08684 whole entry, looked up): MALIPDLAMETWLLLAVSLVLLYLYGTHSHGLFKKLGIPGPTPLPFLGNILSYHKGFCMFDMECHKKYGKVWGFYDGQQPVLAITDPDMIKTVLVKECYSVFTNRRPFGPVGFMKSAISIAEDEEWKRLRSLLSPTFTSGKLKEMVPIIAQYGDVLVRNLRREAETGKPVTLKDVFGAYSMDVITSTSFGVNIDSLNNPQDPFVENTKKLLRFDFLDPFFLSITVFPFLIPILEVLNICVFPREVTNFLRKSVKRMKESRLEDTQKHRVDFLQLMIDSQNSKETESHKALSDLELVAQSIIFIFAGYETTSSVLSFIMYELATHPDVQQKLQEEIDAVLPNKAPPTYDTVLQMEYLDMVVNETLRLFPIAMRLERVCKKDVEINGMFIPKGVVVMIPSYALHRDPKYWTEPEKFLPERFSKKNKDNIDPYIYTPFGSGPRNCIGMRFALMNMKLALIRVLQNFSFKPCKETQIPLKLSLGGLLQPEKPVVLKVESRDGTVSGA
Procedure, shortened: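 Luminescent readout of luciferin produced by CYP3A4 (20 nM) dealkylation of Luciferin-PPXE, 25 uM (its KM). NADPH-driven reaction ran 60 min at RT after 10 min compound preincubation; data scaled to 57 uM ketoconazole as 100% inhibition.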
Potency is read from the fitted curve at half-maximal effect.

Potency, active:
C/C(=C\[C@@H](NP(=O)(c1ccccc1)c1ccccc1)c1ccccc1)CO[Si](c1ccccc1)(c1ccccc1)C(C)(C)C 2 µM
COC(=O)c1ccc(C(NC(=O)OCc2ccccc2)/C(C)=C/[C@@H](C)C(=O)N[C@@H](CO)Cc2ccccc2)cc1 (stereo not given in full) 3.16 µM
CCCCCCN(C(=O)CCCCCN1C(=O)NC(C2CC2)C(C(=O)OCc2ccccc2)=C1C)C(C(=O)NCCCC)c1ccc(OCC(=O)OC)c(C(=O)OC)c1 (stereo not given) 3.98 µM
CC(=O)N1[C@H](C)C=C[C@]1(Cc1ccccc1)C(=O)NCc1ccc(C)o1 5.01 µM
COC(=O)c1ccc(C(NC(=O)OCc2ccccc2)/C(F)=C/[C@@H](C)C(=O)NCc2cc(C)on2)cc1 (stereo not given in full) 2.51 µM
CC(C)(C)[Si](OCC[C@@H]1C[C@@]1(C)[C@@H](NP(=O)(c1ccccc1)c1ccccc1)c1ccccc1)(c1ccccc1)c1ccccc1 12.6 µM
COC(=O)c1ccc(C(NC(=O)OCc2ccccc2)/C(=C/[C@@H](C)C(=O)N(C)Cc2ccccc2)c2cccnc2)cc1 (stereo not given in full) 2 µM
CCNC(=O)[C@H](C)/C=C/C(NC(=O)OCc1ccccc1)c1ccc(C(=O)OC)cc1 (stereo not given in full) 6.31 µM
COC(=O)c1ccc(C(NC(=O)OCc2ccccc2)/C(F)=C/[C@@H](C)C(=O)NCc2cccnc2)cc1 (stereo not given in full) 1.26 µM
COC(=O)c1ccc(C(NC(=O)OCc2ccccc2)/C(C)=C/[C@@H](C)C(=O)NCc2cc(C)on2)cc1 (stereo not given in full) 2 µM
COC(=O)c1ccc(C(NC(=O)OCc2ccccc2)/C(=C/[C@@H](C)C(=O)NCc2ccc(S(C)(=O)=O)cc2)c2cccnc2)cc1 (stereo not given in full) 2 µM
CCC[C@@H]1C[C@@]1(CCC)[C@@H](NC(=O)c1ccccc1)c1ccc(C(=O)OC)cc1 6.31 µM
CC(=O)N1[C@H](C)C=C[C@]1(Cc1ccccc1)C(=O)NCc1cc(F)cc(C(F)(F)F)c1 3.16 µM
C[C@@H]1C=C[C@](Cc2ccccc2)(C(=O)NCC2CC2)N1C(=O)c1ccccc1 12.6 µM
COC(=O)c1ccc(C(NC(=O)OCc2ccccc2)/C(I)=C/[C@@H](C)C(=O)NCc2ccc(C)o2)cc1 (stereo not given in full) 10 µM
COC(=O)c1ccc(C(NC(=O)OCc2ccccc2)/C(F)=C/[C@@H](C)C(=O)NCc2ccc(-c3ccccc3)cc2)cc1 (stereo not given in full) 3.98 µM
COC(=O)c1ccc(C(/C=C/[C@@H](C)C(=O)N[C@H](C)CO)NC(=O)OCc2ccccc2)cc1 (stereo not given in full) 15.8 µM
COC(=O)c1ccc(C(NC(=O)OCc2ccccc2)/C(F)=C/[C@@H](C)C(=O)NCc2nc3ccccc3s2)cc1 (stereo not given in full) 7.94 µM
COC(=O)c1ccc(C(NC(=O)OCc2ccccc2)/C(=C/[C@@H](C)C(=O)NCc2cc(C)on2)c2cccnc2)cc1 (stereo not given in full) 1.58 µM
COC(=O)[C@@H]1CCCN1C(=O)[C@H]1C[C@@H]1[C@H](NC(=O)OCc1ccccc1)c1ccccc1 10 µM
CC(C)CC1(C(=O)NCC2CC2)C=CCN1C(=O)c1ccccc1 (stereo not given) 15.8 µM
O=C1C(Cl)=C(NC2CCc3ccccc32)C(=O)c2ncccc21 (stereo not given) 1.58 µM
CCCCCCN(C(=O)CCCCCN1C(=O)NC(c2ccc(Cl)cc2)C(C(=O)OCc2ccccc2)=C1C)C(C(=O)NCCCC)c1ccc(OCC(=O)OC)c(C(=O)OC)c1 (stereo not given) 3.16 µM
CC(C)(C)NC(=O)C(c1ccc(I)cc1)N(CCN1CCOCC1)C(=O)CCCNC(=O)c1ccccc1 (stereo not given) 3.98 µM
COC(=O)c1ccc(C(NC(=O)OCc2ccccc2)/C(=C/[C@@H](C)C(=O)NCc2ccc(OC)c(O)c2)c2cccnc2)cc1 (stereo not given in full) 2.51 µM
COC(=O)N1[C@H](Cc2ccccc2)C=C[C@]1(C)C(=O)NCc1ccccn1 7.94 µM
COC(=O)c1ccc(C(NC(=O)OCc2ccccc2)/C(=C/[C@@H](C)C(=O)NCc2ccc(C)o2)c2cccnc2)cc1 (stereo not given in full) 15.8 µM
CCCCNC(=O)C(c1ccc(OCC(=O)OC)c(C(=O)OC)c1)N(Cc1ccccn1)C(=O)CCCCCN1C(=O)NC(c2ccc(-c3ccccc3)cc2)C(C(=O)OCc2ccccc2)=C1C (stereo not given) 7.94 µM
COC(=O)c1ccc(C(NC(=O)OCc2ccccc2)/C(=C/[C@@H](C)C(=O)NCCc2c[nH]c3ccccc23)c2cccnc2)cc1 (stereo not given in full) 1.58 µM
CCCCCCN(C(=O)CCCCCN1C(=O)NC(c2ccc(C3CCCCC3)cc2)C(C(=O)OCc2ccccc2)=C1C)C(C(=O)NCCCC)c1ccc(OCC(=O)OC)c(C(=O)OC)c1 (stereo not given) 2 µM
Cc1nn(-c2ccccc2)nc1CNC(=O)C(C)Cc1ccccc1 (stereo not given) 2.51 µM
CC(=O)N1C2(C=CC1(C)C(=O)NCc1ccccn1)CCCCC2 (stereo not given) 12.6 µM
COC(=O)c1ccc(C(NC(=O)OCc2ccccc2)/C(I)=C/[C@@H](C)C(=O)Nc2ccccc2)cc1 (stereo not given in full) 2 µM
COC(=O)c1ccc(C(NC(=O)OCc2ccccc2)/C(F)=C/[C@@H](C)C(=O)N[C@@H](CO)Cc2ccccc2)cc1 (stereo not given in full) 7.94 µM
CCCCCCN(C(=O)CCCCCN1C(=O)NC(c2ccccc2-c2ccccc2)C(C(=O)OCc2ccccc2)=C1C)C(C(=O)NCCCC)c1ccc(OCC(=O)OC)c(C(=O)OC)c1 (stereo not given) 6.31 µM
CCCCCCN(C(=O)CCCCCN1C(=O)NC(c2cccc([N+](=O)[O-])c2)C(C(=O)OCc2ccccc2)=C1C)C(C(=O)NCCCC)c1ccc(OCC(=O)OC)c(C(=O)OC)c1 (stereo not given) 3.16 µM
COC(=O)c1ccc(C(NC(=O)OCc2ccccc2)/C(=C/[C@@H](C)C(=O)Nc2ccccc2)c2cccnc2)cc1 (stereo not given in full) 1.58 µM
COC(=O)c1ccc(C(NC(=O)OCc2ccccc2)/C(C)=C/[C@@H](C)C(=O)Nc2ccc(OC)cc2)cc1 (stereo not given in full) 2.51 µM
CCCCCCN(C(=O)CCCCCN1C(=O)NC(c2ccc([N+](=O)[O-])cc2)C(C(=O)OCc2ccccc2)=C1C)C(C(=O)NCCCC)c1ccc(OCC(=O)OC)c(C(=O)OC)c1 (stereo not given) 2 µM
COC(=O)c1ccc(C(NC(=O)OCc2ccccc2)/C(F)=C/[C@@H](C)C(=O)NCCc2c[nH]c3ccc(OC)cc23)cc1 (stereo not given in full) 1.26 µM
